{"source": "PubChem BioAssay AID1422", "about": "(Emory University Molecular Libraries Screening Center, 2008)", "note": "Values joined by “and” are separate entries in the source; they are usually repeats but may differ in a detail not shown here. Identical values can stand only once. The whole screen tested about 260,000 compounds, of which about 1,300 (0.5%) were called active.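 Rule for the calls: active = percent inhibition above 40 after rounding to a whole number; inactive = the rest.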 What follows is part of a selection rich in actives, with near analogues and random picks from the rest. Some compounds were tested as several samples or in several runs, with calls that do not always agree."}
{"target": "Prostaglandin E2 receptor EP2 subtype (Homo sapiens) (UniProt P43116)", "sequence (P43116 whole entry, looked up)": "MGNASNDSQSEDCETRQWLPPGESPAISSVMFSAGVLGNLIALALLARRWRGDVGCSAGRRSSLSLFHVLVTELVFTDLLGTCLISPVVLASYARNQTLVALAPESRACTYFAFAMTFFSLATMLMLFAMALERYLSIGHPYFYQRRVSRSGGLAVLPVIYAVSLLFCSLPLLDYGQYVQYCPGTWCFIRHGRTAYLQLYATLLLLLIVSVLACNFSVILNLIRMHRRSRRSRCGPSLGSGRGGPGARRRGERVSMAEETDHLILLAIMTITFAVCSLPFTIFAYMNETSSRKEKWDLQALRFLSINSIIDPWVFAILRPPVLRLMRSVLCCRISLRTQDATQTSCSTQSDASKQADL", "assay": "human EP2 receptor antagonists, primary screen, TR-FRET cAMP, C6 glioma cells (AID 1422);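 note: rat C6 glioma host cells with rolipram phosphodiesterase inhibitor present; the protocol text gives 20 µM as final concentration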", "conditions": "C6 glioma cells expressing human EP2, cAMP TR-FRET; at 25 µM; stronger effect = higher value; cells stimulated with saturating PGE2"}
{"compound": "Oc1c(Cl)cc(Cl)c(Cl)c1Cc1c(O)c(Cl)cc(Cl)c1Cl", "inhibition": "113% (active) and 18.5% (inactive)"}
{"compound": "Cc1cc(C(=O)NCCc2ccc(Cl)cc2)n(-c2ccccc2)n1", "inhibition": "6.8% (inactive)"}
{"compound": "Cc1ccc(C)c2[nH]c(=O)c(C(c3nnnn3Cc3ccc(F)cc3)N3CCc4ccccc4C3)cc12", "note": "(stereo unspecified)", "inhibition": "6.97% (inactive)"}
{"compound": "CC(C)OCCCNC(=O)c1cc(Sc2ccc(F)cc2)nc2ccccc12", "inhibition": "8.64% (inactive)"}
{"compound": "Cc1ccc(NC(=S)NC(=O)/C=C/c2ccc(Cl)cc2)cc1", "inhibition": "5.92% (inactive)"}
{"compound": "CC1CCc2c(sc3ncn4c(SCC(=O)N5CCc6ccccc65)nnc4c23)C1", "note": "(stereo unspecified)", "inhibition": "16.8% (inactive)"}
{"compound": "O=C(O)c1c(Br)c(Br)c(Br)c(Br)c1C1c2ccc(O)cc2Oc2cc(O)ccc21", "inhibition": "46.5% (active)"}
{"compound": "CCc1ccc2nc3sc(C(=O)NCc4ccc5c(c4)OCO5)c(N)c3cc2c1", "inhibition": "13.9% (inactive)"}
{"compound": "CC(Sc1nnc(-c2cccnc2)n1-c1ccccc1)C(=O)Nc1ccc(N)cc1", "note": "(stereo unspecified)", "inhibition": "14.6% (inactive)"}
{"compound": "CCN1/C(=C\\c2ccc3ccccc3[n+]2CC)Sc2cc(C)ccc21", "inhibition": "88.5% (active)"}
{"compound": "Cc1ccc(C2C3=C(Nc4[nH]n(-c5ccccc5)c(=O)c42)c2ccccc2C3=O)cc1", "note": "(stereo unspecified)", "inhibition": "10.2% (inactive)"}
{"compound": "CCOc1ccc(OCC)c(NC(=O)CSc2nc3cc4c(cc3cc2C)OCO4)c1", "inhibition": "15.2% (inactive)"}
{"compound": "COc1cc(C)c(CNC(=O)c2cccc(-n3cnnc3)c2)cc1C(C)C", "inhibition": "4.98% (inactive)"}
{"compound": "CC1CCN(C(=O)CSc2nc3ccccc3n2Cc2ccccc2)CC1", "inhibition": "11.6% (inactive)"}
{"compound": "CC(NC(=O)C1CCN(c2nc3ccccc3n2C)CC1)c1ccccc1", "note": "(stereo unspecified)", "inhibition": "7.13% (inactive)"}
{"compound": "Cc1cc(NC(=O)COC(=O)COc2ccc(Cl)cc2C)c([N+](=O)[O-])cc1C", "inhibition": "5.32% (inactive)"}
{"compound": "COc1ccc(CNc2sc3c(c2C(=O)Nc2ccccc2OC)CCC3)cc1", "inhibition": "8.59% (inactive)"}
{"compound": "COC(=O)c1c(NC(=O)c2cccc(C)c2)sc(C(=O)Nc2cccc(OC)c2)c1C", "inhibition": "7.04% (inactive)"}
{"compound": "COc1ccc(C2(NC(=O)c3noc(C)c3Cn3cccn3)CCCCC2)cc1", "inhibition": "7.45% (inactive)"}
{"compound": "COC(=O)c1ccc(Cn2nc([N+](=O)[O-])c(Cl)c2C)cc1", "inhibition": "12.7% (inactive)"}
{"compound": "ClC(Cl)(Cl)C(N1CCN(c2ccccc2)CC1)N1CCN(c2ccccc2)CC1", "inhibition": "46.7% (active)"}
{"compound": "Cc1ccc(N(CC(=O)N2CCC(C(N)=O)CC2)S(C)(=O)=O)cc1C", "inhibition": "15.2% (inactive)"}
{"compound": "O=C(O)C1CCN(C(=O)OCc2ccccc2)CC1", "inhibition": "7.11% (inactive)"}
{"compound": "COC(=O)C1=C(C)NC2=C(C(=O)c3ccccc32)C1c1ccc(-c2ccc(C(=O)O)cc2)o1", "note": "(stereo unspecified)", "inhibition": "42.5% (active)"}
{"compound": "C=CCOc1cccc(C2C(C(=O)c3ccc(C)o3)=C(O)C(=O)N2c2nnc(C)s2)c1", "note": "(stereo unspecified)", "inhibition": "45.8% (active)"}
{"compound": "Cc1nn(C)cc1S(=O)(=O)N(Cc1ccncc1)C1CC1", "inhibition": "7.77% (inactive)"}
{"compound": "O=C(NCc1noc(-c2ccccc2)n1)c1cc(-c2ccccn2)n[nH]1", "inhibition": "4.63% (inactive)"}
{"compound": "C[C@H]1O[C@@H](CC(=O)O)Cc2c1c(O)c1c(O)cc(-c3cc(=O)c4c(=O)c5c(c(=O)c=4c3=O)C[C@H](CC(=O)O)O[C@@H]5C)c(O)c1c2O", "inhibition": "41.5% (active)"}
{"compound": "Cc1cc(C)cc(NC(=O)CSc2nc3c(c(=O)n(C)c(=O)n3C)n2C(C)C)c1", "inhibition": "5.34% (inactive)"}
{"compound": "Cc1cc(Cl)ccc1OCC(=O)Oc1c(Cl)c(Cl)c(Cl)c(Cl)c1Cl", "inhibition": "50.2% (active)"}
{"compound": "O=C(CN1N=C(c2ccccc2)Cn2c(cc3sccc32)C1=O)NCC1CCCO1", "note": "(stereo unspecified)", "inhibition": "4.16% (inactive)"}
{"compound": "COC(=O)/C=C\\C(=O)Nc1cccc([N+](=O)[O-])c1", "inhibition": "113% (active)"}
{"compound": "CCCc1[nH]nc2c1C(C1CC=CCC1)C(C#N)=C(N)O2", "note": "(stereo unspecified)", "inhibition": "3.84% (inactive)"}
{"compound": "CCn1c(C)cc2cc(NC(=O)CCCn3nc(C)cc3C)ccc21", "inhibition": "6.1% (inactive)"}
{"compound": "CC(C)OCCCNc1ncnc2c1[nH]c1ccc(F)cc12", "inhibition": "46.2% (active)"}
{"compound": "Cn1c(=O)c2c([nH]c(=O)n2Cc2cccc3ccccc23)n(C)c1=O", "inhibition": "11.4% (inactive)"}
{"compound": "O=C(Nc1ccccc1Cl)/C(Cl)=C(\\Cl)S(=O)c1ccccc1", "note": "(stereo unspecified)", "inhibition": "57.5% (active)"}
{"compound": "O=c1oc2ccccc2cc1-c1csc(Nc2cccc(O)c2)n1", "inhibition": "117% (active)"}
{"compound": "Fc1ccc2[nH]c3c(N4CCSCC4)ncnc3c2c1", "inhibition": "59.2% (active)"}
{"compound": "O=c1c2ccc(Br)c3cccc(c32)c2nc3ccccc3n12", "inhibition": "6.4% (inactive)"}
{"compound": "CCOC(=O)CNC(=O)CSc1nnnn1-c1cc(C)ccc1C", "inhibition": "-1.57% (inactive)"}
{"compound": "O=C(NC1CCN(Cc2ccccc2)CC1)c1c(F)cccc1F", "inhibition": "2.64% (inactive)"}
{"compound": "CCC(CN1CCC(C)CC1)NC(=O)Cc1c(C)nc(OC)nc1OC", "note": "(stereo unspecified)", "inhibition": "0.46% (inactive)"}
{"compound": "O=C(c1ccc([N+](=O)[O-])cc1)[C@@H](Br)[C@@H](Br)c1ccnc2ccccc12", "inhibition": "99.4% (active)"}
{"compound": "Cc1cccc(NC(=S)N(Cc2cc3ccc(C)c(C)c3[nH]c2=O)CC2CCCO2)c1", "note": "(stereo unspecified)", "inhibition": "8.93% (inactive)"}
{"compound": "CC1Cc2cc(C(O)CN3CCCC3)ccc2N1C(=O)C(C)(C)C", "note": "(stereo unspecified)", "inhibition": "6.03% (inactive)"}
{"compound": "CC(=O)Nc1ccc(-c2csc(NC(=O)Nc3ccccc3)n2)cc1", "inhibition": "55% (active)"}
{"compound": "COc1ccc(CN(Cc2cccnc2)C2CC(C)(C)NC(C)(C)C2)cc1OC", "inhibition": "9.23% (inactive)"}
{"compound": "COc1ccc(-c2cc(C(F)(F)F)nc(SCCC(=O)N3CCCCC3C)n2)cc1", "note": "(stereo unspecified)", "inhibition": "12.1% (inactive)"}
{"compound": "Cc1ccc2cc(CN(Cc3cccs3)Cc3nnnn3Cc3ccco3)c(=O)[nH]c2c1", "inhibition": "12.8% (inactive)"}
{"compound": "Cc1cccc2c(=O)c(C(=O)NN)c[nH]c12", "inhibition": "5.35% (inactive)"}
{"compound": "CC(C)(C)c1cnnn1-c1ccc(S(N)(=O)=O)cc1", "inhibition": "3.83% (inactive)"}
{"compound": "CCN1CCN(C(=O)Nc2cccc(Cl)c2)CC1", "inhibition": "10.7% (inactive)"}
{"compound": "O=C(COC(=O)c1cccs1)Nc1ccccc1Cl", "inhibition": "5.7% (inactive)"}
{"compound": "CC1=CC(C)(C)N(C(=O)CSc2nccn2C)c2cc(C)ccc21", "inhibition": "17.5% (inactive)"}
{"compound": "O=C1C=CC(=O)N1c1ccc(N2CCCCC2)cc1", "inhibition": "106% (active)"}
{"compound": "CC(=O)Nc1cc(C(=O)O)ccc1S(=O)(=O)c1ccc(Cl)cc1", "inhibition": "5.25% (inactive)"}
{"compound": "O=c1[nH]c2cc3c(cc2cc1C(c1nnnn1C1CCCCC1)N1CCCCC1)OCCO3", "note": "(stereo unspecified)", "inhibition": "6.82% (inactive)"}
{"compound": "Cc1ccc(-n2c(SCC(=O)NC(C)(C)C)nnc2-c2cccnc2)cc1C", "inhibition": "15.1% (inactive)"}
{"compound": "O=C(NC1CCCC1)C(c1ccccc1F)N(Cc1ccco1)C(=O)Cc1c[nH]c2ccccc12", "note": "(stereo unspecified)", "inhibition": "11.9% (inactive)"}
{"compound": "COc1ccccc1CNS(=O)(=O)c1ccc(S(=O)(=O)N2CCC(C)CC2)cc1", "inhibition": "4.43% (inactive)"}
{"compound": "COc1ccc2c(c1)NC1(CCN(C(=O)c3cnsc3)CC1)c1cccn1-2", "inhibition": "9.97% (inactive)"}
{"compound": "CCOc1ccc(NC(=S)N(CCO)Cc2cc3c(C)cc(C)cc3[nH]c2=O)cc1", "inhibition": "6.48% (inactive)"}
{"compound": "O=C1C=C(c2ccc(Cl)cc2)C(=O)N1Nc1ccccc1", "inhibition": "134% (active)"}
{"compound": "CCOc1cc(-c2cc(-c3ccc(OC)cc3)nc(N)c2C#N)ccc1O", "inhibition": "13.6% (inactive) and 5.97% (inactive)"}
{"compound": "CCN(CC)CCCN1C(=O)C(O)=C(C(=O)c2ccc(C)o2)C1c1ccccc1F", "note": "(stereo unspecified)", "inhibition": "13.9% (inactive)"}
{"compound": "COc1ccccc1CC(=O)Nc1ccc([N+](=O)[O-])cc1OC", "inhibition": "2.1% (inactive)"}
{"compound": "CCOC(=O)c1cnc2c(c(C)nn2CC)c1Cl", "inhibition": "4.46% (inactive)"}
{"compound": "Cc1ccc(-c2cc(N)c(=O)n(CC(=O)N3c4ccccc4CC3C)n2)o1", "note": "(stereo unspecified)", "inhibition": "9.35% (inactive)"}
{"compound": "N#CC1=C(N)Oc2cc(O)ccc2C1C1CCCCC1", "note": "(stereo unspecified)", "inhibition": "7.43% (inactive)"}
{"compound": "COc1ccc(Nc2ncnc3sc(-c4ccccc4)cc23)c(OC)c1", "inhibition": "15.7% (inactive)"}
{"compound": "CCn1cc(/C=C/c2nc3ccccc3c(=O)n2C)c2ccccc21", "inhibition": "16.1% (inactive)"}
{"compound": "O=C1c2cccc3cc(Br)cc(c23)C(=O)N1Nc1ccccc1", "inhibition": "7.35% (inactive)"}
{"compound": "CCn1c(=O)n(CC)c2cc(CN(Cc3ccc(C)s3)CC(C)O)ccc21", "note": "(stereo unspecified)", "inhibition": "1.95% (inactive)"}
{"compound": "Oc1ccccc1-c1nc2cnccn2c1NCc1ccccc1", "inhibition": "9.33% (inactive)"}
{"compound": "C=CCn1c(NC)nc2c1c(=O)n(C)c(=O)n2C", "inhibition": "7.03% (inactive)"}
{"compound": "O=C(O)COc1c(Cl)cc(Cl)c2cccnc12", "inhibition": "16.4% (inactive)"}
{"compound": "Cc1cccc2cc(CN(Cc3cccs3)Cc3nnnn3C3CCCCC3)c(=O)[nH]c12", "inhibition": "2.93% (inactive)"}
{"compound": "COc1nc(C)c(CC(=O)NC2(c3cccc(F)c3)CCCC2)c(OC)n1", "inhibition": "13.3% (inactive)"}
{"compound": "Cc1ccc(-c2nc3ccccc3[nH]c2=O)cc1", "inhibition": "12.3% (inactive)"}
{"compound": "Cc1ccc(NC(=O)CSc2nnc(-c3ccncc3)n2C2CCCCC2)c(C)c1", "inhibition": "15.8% (inactive)"}
{"compound": "CCC(c1nnnn1C(C)(C)C)N(Cc1ccccc1)Cc1cc2ccc(C)cc2[nH]c1=O", "note": "(stereo unspecified)", "inhibition": "5.18% (inactive)"}
{"compound": "COc1ccccc1CNC(=O)C1CCN(c2cnccn2)CC1", "inhibition": "9.64% (inactive)"}
{"compound": "CC(=O)Nc1ccc(-c2csc(NC=C3C(=O)OC(C)(C)OC3=O)n2)cc1", "inhibition": "2.63% (inactive)"}
{"compound": "CC(=O)Nc1ccc(S(=O)(=O)N2CC=C[C@@H]2C(=O)NCCc2ccccc2)cc1", "inhibition": "8.27% (inactive)"}
{"compound": "Cc1ccc2[nH]c(=O)c(CN(Cc3ccccc3Cl)C(=O)N3CCCC3)cc2c1", "inhibition": "11.3% (inactive)"}
{"compound": "CC1CCN(c2nc3c(c(=O)[nH]2)CCN(Cc2ccc(C(F)(F)F)cc2)C3)CC1", "inhibition": "6.96% (inactive)"}
{"compound": "O=c1[nH]c2ccccc2n2c(-c3ccccc3)nnc12", "inhibition": "82.1% (active)"}
{"compound": "CC(C)(C)C1=NN(CC(=O)NCc2ccncc2)C(=O)c2cc3ccccc3n2C1", "inhibition": "4.49% (inactive)"}
{"compound": "CC(Nc1nc(N2CCOCC2)nc2ccccc12)c1ccccc1", "note": "(stereo unspecified)", "inhibition": "7.73% (inactive)"}
{"compound": "CN(C)c1ncc(CN2CCC(O)(c3ccccc3F)CC2)cn1", "inhibition": "5.6% (inactive)"}
